Reference: PubChem BioAssay (NCATS)
A number with no mark means an inactive call. Results filed as inconclusive are left out. Entries that show only a call come without a potency. Calls of active or inactive are those of the source. Calls follow the shape of the dose curve; as a rule, active = well fitted curve in the direction sought with a large enough effect; inconclusive = small, poorly fitted or top-dose-only effect, or another doubt; inactive = no such curve, though single readings can be large; an effect the other way counts as inactive or inconclusive.

Experiments:
[1] = Viability counterscreen for antagonist of constitutive androstane receptor (CAR) against the NCATS DSHEA and TCM libraries (AID 1794837);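 also: compound exposure lasted 24 h before viability reading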
How it was run: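 Viability was measured by CellTiter-Fluor fluorescence (405/540 nm, 1 hr) in HepG2-CYP2B6-hCAR cells. Cells were co-treated 24 hr with 48 uM CITCO (final), antagonist mode, and test substances.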

[2] = Viability counterscreen for agonist of constitutive androstane receptor (CAR) against the NCATS DSHEA and TCM libraries (AID 1794838)
How it was run: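 Cell viability, from CellTiter-Fluor fluorescence (405/540 nm), was scored after a 24 h, 37C exposure of HepG2 cells carrying CYP2B6 reporter and hCAR to test substances in presence of 0.75 uM PK11195.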

[3] = target: Nuclear receptor subfamily 1 group I member 3 (Homo sapiens) (UniProt Q14994); test: Primary qHTS for agonist of constitutive androstane receptor (CAR) against the NCATS DSHEA and TCM libraries (AID 1794839);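 also: HepG2 cells expressing human CAR with a CYP2B6 reporter plus PK11195 antagonist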
Sequence of Nuclear receptor subfamily 1 group I member 3 (Homo sapiens) (Q14994 whole entry, looked up): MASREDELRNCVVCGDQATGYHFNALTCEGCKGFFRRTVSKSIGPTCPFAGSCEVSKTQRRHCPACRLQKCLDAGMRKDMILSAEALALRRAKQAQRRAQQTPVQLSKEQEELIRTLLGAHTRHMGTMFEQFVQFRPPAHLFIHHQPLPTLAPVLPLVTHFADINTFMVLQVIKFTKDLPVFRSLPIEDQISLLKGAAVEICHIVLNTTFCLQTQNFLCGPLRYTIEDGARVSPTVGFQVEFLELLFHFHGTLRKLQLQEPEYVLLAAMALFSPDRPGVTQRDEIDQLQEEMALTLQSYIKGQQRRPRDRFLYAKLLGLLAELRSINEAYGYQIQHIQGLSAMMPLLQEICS
How it was run: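 Agonist mode in presence of hCAR antagonist PK11195 (0.75 µM final): test substances, 24 h, 37 °C, on HepG2-CYP2B6-hCAR cells. Same-well readouts: fluorescence viability, then ONE-Glo luminescence; CITCO as reference agonist.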

[4] = HepG2 viability counterscreen (readout 2: ATP content) against the NCATS DSHEA and TCM libraries (AID 1794840);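 also: HepG2 cells exposed to substances for about 24 h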
How it was run: (§1)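 Readout 1: cellular protease activity, GF-AFC substrate (25 uM final, 30 min, fluorescence 380/510 nm). Readout 2: ATP content by CellTiter-Glo luminescence after 30 min at RT. Both follow ~24 h exposure of HepG2 cells (1,000/well) to substances.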

[5] = HepG2 viability counterscreen (readout 1: protease activity) against the NCATS DSHEA and TCM libraries (AID 1794841);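 also: cells exposed to compounds for about 24 h before the protease read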
How it was run: as §1

[6] = target: Glutathione peroxidase 1 (Homo sapiens) (UniProt P07203); test: Primary qHTS Assay for Inhibitors of Recombinant Selenoprotein Glutathione Peroxidase 1 (GPX1) (AID 1845191); also: nearly all actives have a fitted effect of over 65% in size
Sequence of Glutathione peroxidase 1 (Homo sapiens) (P07203 whole entry, looked up): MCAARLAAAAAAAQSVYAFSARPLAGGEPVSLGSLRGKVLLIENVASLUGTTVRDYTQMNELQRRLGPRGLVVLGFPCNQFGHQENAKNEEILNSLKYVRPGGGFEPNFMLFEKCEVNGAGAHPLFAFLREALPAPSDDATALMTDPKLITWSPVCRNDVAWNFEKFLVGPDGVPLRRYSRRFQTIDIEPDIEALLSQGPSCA
How it was run: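 Recombinant GPX1 (10 nM final) was preincubated with compound for 30 min at room temperature, then reacted with 1 mM GSH, 0.5 mM CHP, 0.5 mM NADPH and 100 nM glutathione reductase; NADPH fluorescence (340/450 nm) was read at 0 and 15 min.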

[7] = target: Phospholipid hydroperoxide glutathione peroxidase GPX4 (Homo sapiens) (UniProt P36969); test: Primary qHTS Assay for Inhibitors of Recombinant Selenoprotein Glutathione Peroxidase 4 (GPX4) (AID 1845192); also: nearly all actives have a fitted effect of over 65% in size
Sequence of Phospholipid hydroperoxide glutathione peroxidase GPX4 (Homo sapiens) (P36969 whole entry, looked up): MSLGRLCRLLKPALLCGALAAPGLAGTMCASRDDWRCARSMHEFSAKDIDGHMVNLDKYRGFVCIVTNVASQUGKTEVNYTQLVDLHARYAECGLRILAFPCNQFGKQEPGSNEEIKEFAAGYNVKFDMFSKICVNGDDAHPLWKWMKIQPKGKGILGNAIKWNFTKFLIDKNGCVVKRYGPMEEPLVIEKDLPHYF
How it was run: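 GR-coupled readout: 100 nM GR, 1 mM GSH, 0.5 mM NADPH; NADPH fluorescence (ex 340/em 450 nm) read at t=0 and after 15 min RT. GPX4 200 nM, preincubated 30 min with compound; substrate 0.5 mM CHP.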

[8] = target: Cytochrome P450 3A4 (Homo sapiens) (UniProt P08684); test: qHTS for inhibitors of CYP3A4 against the NCATS DSHEA and TCM libraries (AID 1919971);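 also: inhibition lowers luminescence from luciferin made by CYP3A4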
Sequence of Cytochrome P450 3A4 (Homo sapiens) (P08684 whole entry, looked up): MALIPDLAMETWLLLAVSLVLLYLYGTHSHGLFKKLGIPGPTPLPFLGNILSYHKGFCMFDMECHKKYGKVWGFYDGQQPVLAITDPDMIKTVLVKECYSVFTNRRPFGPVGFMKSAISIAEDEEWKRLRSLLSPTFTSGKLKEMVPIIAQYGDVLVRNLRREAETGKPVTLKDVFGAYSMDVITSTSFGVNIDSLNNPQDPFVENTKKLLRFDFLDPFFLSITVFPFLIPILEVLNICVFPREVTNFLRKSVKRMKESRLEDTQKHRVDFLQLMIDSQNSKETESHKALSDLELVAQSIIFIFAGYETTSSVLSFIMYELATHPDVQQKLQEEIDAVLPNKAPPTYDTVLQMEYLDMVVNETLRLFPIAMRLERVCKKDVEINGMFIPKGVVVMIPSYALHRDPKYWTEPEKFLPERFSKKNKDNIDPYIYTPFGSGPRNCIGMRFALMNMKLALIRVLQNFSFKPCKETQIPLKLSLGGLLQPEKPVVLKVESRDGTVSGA
How it was run: (§2)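 Light output from converted D-luciferin reports remaining CYP activity. Compounds preincubate with enzyme and substrate for 15 min; NADPH regeneration (1x final) runs the reaction for 30-45 min.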

[9] = target: Cytochrome P450 2D6 (Homo sapiens) (UniProt P10635); test: qHTS for inhibitors of CYP2D6 against the NCATS DSHEA and TCM libraries (AID 1919972)
Sequence of Cytochrome P450 2D6 (Homo sapiens) (P10635 whole entry, looked up): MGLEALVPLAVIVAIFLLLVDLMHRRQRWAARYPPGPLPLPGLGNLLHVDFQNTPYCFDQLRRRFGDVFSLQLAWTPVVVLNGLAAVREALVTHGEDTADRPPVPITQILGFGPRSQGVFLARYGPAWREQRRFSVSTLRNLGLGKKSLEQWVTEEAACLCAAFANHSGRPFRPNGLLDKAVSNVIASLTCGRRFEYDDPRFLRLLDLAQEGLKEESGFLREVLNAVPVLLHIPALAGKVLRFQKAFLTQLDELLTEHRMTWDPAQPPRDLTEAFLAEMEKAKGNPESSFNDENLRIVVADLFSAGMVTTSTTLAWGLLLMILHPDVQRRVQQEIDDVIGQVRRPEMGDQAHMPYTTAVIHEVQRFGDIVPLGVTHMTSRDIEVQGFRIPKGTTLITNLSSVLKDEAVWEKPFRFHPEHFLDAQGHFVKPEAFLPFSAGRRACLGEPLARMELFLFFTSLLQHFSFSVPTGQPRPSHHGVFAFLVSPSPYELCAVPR
How it was run: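 Steps: enzyme plus luciferin substrate dispensed; test substances pinned; 15 min RT; 1x NADPH regenerating solution added, 30–45 min RT protected from light; detection reagent, 30 min RT; luminescence measured. Minus-enzyme wells as background.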

[10] = target: Cytochrome P450 2C9 (Homo sapiens) (UniProt P11712); test: qHTS for inhibitors of CYP2C9 against the NCATS DSHEA and TCM libraries (AID 1919973);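 also: luminogenic pro-luciferin CYP2C9 substrate turned into luciferin with NADPH regeneration; series mostly up to about 34 µM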
Sequence of Cytochrome P450 2C9 (Homo sapiens) (P11712 whole entry, looked up): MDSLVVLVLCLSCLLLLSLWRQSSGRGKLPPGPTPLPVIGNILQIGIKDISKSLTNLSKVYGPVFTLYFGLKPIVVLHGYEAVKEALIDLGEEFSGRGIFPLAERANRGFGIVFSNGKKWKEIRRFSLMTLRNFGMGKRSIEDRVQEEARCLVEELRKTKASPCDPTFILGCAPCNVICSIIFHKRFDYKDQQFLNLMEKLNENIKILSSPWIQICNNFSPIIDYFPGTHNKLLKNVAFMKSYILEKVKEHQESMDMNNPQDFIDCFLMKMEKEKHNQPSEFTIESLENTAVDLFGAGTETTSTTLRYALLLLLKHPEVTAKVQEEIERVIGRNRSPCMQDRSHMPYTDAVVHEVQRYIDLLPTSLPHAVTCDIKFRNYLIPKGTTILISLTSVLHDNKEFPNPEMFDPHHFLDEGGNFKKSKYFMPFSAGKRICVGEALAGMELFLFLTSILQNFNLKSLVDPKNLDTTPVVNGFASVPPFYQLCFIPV
How it was run: as §2

[11] = target: Cytochrome P450 2C19 (Homo sapiens) (UniProt P33261); test: qHTS for inhibitors of CYP2C19 against the NCATS DSHEA and TCM libraries (AID 1919974);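 also: luminescence from luciferin released by CYP2C19 oxidation of a pro-luciferin substrate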
Sequence of Cytochrome P450 2C19 (Homo sapiens) (P33261 whole entry, looked up): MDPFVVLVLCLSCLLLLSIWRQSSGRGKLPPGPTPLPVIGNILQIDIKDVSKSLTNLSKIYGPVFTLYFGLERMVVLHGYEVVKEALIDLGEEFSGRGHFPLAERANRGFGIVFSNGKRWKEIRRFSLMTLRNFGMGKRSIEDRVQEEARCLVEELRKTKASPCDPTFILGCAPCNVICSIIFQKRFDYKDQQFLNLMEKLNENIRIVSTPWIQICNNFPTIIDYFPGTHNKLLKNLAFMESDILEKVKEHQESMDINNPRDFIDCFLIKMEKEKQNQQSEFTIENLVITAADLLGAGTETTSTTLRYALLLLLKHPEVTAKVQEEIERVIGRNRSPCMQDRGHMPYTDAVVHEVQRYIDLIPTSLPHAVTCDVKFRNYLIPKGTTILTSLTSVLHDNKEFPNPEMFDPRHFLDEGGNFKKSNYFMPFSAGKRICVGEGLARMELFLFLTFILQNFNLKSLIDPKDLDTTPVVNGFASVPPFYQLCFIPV
How it was run: as §2

[12] = KB-3-1 P-gp reporter qHTS against the NCATS DSHEA and TCM libraries (AID 1919975)
How it was run: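 Cell viability by CellTiter-Glo luminescence following ~72 h compound exposure (concentration-response). Uses parental, non-P-gp-overexpressing KB-3-1 line, 500 cells/well in DMEM/10% FBS, attached ~4 h before dosing.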

[13] = target: Cytochrome P450 1A2 (Homo sapiens) (UniProt P05177); test: qHTS for inhibitors of CYPIA2 against the NCATS DSHEA and TCM libraries (AID 1919976);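 also: light from luciferin formed by CYP1A2 from a pro-luciferin substrate; series mostly up to about 37 µM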
Sequence of Cytochrome P450 1A2 (Homo sapiens) (P05177 whole entry, looked up): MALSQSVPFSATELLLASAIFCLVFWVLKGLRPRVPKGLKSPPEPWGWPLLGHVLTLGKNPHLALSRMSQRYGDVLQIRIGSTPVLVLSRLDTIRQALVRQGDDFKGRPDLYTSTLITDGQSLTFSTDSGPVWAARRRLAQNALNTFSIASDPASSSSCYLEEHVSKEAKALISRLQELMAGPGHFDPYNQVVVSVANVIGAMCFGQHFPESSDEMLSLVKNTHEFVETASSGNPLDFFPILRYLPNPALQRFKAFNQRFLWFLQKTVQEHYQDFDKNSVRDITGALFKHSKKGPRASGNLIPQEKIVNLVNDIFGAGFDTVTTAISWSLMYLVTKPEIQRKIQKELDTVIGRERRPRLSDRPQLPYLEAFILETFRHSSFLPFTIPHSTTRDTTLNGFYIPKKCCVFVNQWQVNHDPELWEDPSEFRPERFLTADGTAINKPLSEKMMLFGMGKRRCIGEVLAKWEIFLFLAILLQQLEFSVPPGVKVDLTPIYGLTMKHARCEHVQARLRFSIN
How it was run: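 In this quantitative HTS, inhibition of recombinant human CYP1A2 was measured as loss of luciferin-derived luminescence. Turnover ran 30-45 min at RT after NADPH regeneration solution was added.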

[14] = qHTS Counterscreen for compound interference against the NCATS DSHEA and TCM libraries (AID 1919978); settings: firefly luciferase detection reagent interference, luminescence;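 also: compounds preincubated with 1 µM D-luciferin or buffer before detection reagent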
How it was run: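 With 1 uM D-luciferin or phosphate buffer only, compounds at final 19.5 nM–39.8 uM were incubated for 15 min at room temperature. Luciferase detection reagent was then added, and luminescence was measured after a further 30 min at room temperature.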

[15] = Dual reporter qHTS for agonist of Pregnane X Receptor (hPXR) against the NCATS DSHEA and TCM libraries: Fluorescence readout (AID 1920058)
How it was run: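 Measures viability of the PXR reporter HepG2 line by protease-substrate fluorescence (405/540 nm), taken 1 h after CellTiter-Fluor addition. Substances are tested as concentration series over a ~24 h exposure, with rifampicin as agonist control.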

[16] = target: Nuclear receptor subfamily 1 group I member 2 (Homo sapiens) (UniProt O75469); test: Dual reporter qHTS for agonist of Pregnane X Receptor (hPXR) against the NCATS DSHEA and TCM libraries: Luminescence readout (AID 1920059)
Sequence of Nuclear receptor subfamily 1 group I member 2 (Homo sapiens) (O75469 whole entry, looked up): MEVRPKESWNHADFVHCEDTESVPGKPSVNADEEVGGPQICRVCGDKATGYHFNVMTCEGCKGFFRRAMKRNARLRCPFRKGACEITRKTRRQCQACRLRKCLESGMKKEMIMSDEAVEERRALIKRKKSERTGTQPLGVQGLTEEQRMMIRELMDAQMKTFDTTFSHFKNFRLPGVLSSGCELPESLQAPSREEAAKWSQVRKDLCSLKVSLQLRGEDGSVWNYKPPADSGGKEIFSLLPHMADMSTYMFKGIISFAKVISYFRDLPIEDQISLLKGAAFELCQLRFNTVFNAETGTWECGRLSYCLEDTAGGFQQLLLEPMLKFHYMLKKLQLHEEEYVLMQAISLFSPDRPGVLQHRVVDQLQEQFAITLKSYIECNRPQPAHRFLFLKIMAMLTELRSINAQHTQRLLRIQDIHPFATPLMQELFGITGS
How it was run: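 hPXR-LucHepG2 cells in phenol red-free DMEM with 5% charcoal-stripped FBS, 2000 cells/well, attached 5 h, then exposed 24 h at 37C to compounds; rifampicin as positive agonist control (2.8 nM–92 uM). Luciferase luminescence read.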

[17] = target: Nuclear receptor subfamily 1 group I member 2 (Homo sapiens) (UniProt O75469); test: Dual reporter qHTS for antagonist of Pregnane X Receptor (hPXR) against the NCATS DSHEA and TCM libraries: Luminescence Readout (AID 1920060)
How it was run: (§3)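 Rifampicin-stimulated (2 uM final) hPXR-luciferase HepG2 cells were treated for 24 h with DSNP/TCM substances. Viability came from CellTiter-Fluor fluorescence, reporter activity from ONE-Glo luminescence.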

[18] = Dual reporter qHTS for antagonist of Pregnane X Receptor (hPXR) against the NCATS DSHEA and TCM libraries: Fluorescence Readout (AID 1920061)
How it was run: as §3

NC(=O)NC1NC(=O)NC1=O (stereo unspecified)
outcome [1]: inactive | outcome [2]: inactive | outcome [3]: inactive | outcome [4]: inactive | outcome [5]: inactive | Potency [6]: inactive | Potency [7]: inactive | outcome [8]: inactive | outcome [9]: inactive | outcome [10]: inactive | Potency [11]: inactive | outcome [12]: inactive | outcome [13]: inactive | max response [14]: -2.81% | outcome [15]: inactive | outcome [16]: inactive | outcome [17]: inactive | outcome [18]: inactive

CC(=O)NS(=O)(=O)c1ccc(N)cc1
Potency [6]: inactive | Potency [7]: inactive

Cc1c(N(C)C)c(=O)n(-c2ccccc2)n1C
Potency [6]: inactive | Potency [7]: inactive

Cc1[nH]c(C)c(Cl)c(=O)c1Cl
Potency [6]: inactive | Potency [7]: inactive

O=C(O)CCC(=O)O
Potency [6]: inactive | Potency [7]: inactive

CC(=O)Nc1ccccc1
Potency [6]: inactive | Potency [7]: inactive

c1ccc2[nH]ccc2c1
Potency [6]: inactive | Potency [7]: inactive

NS(=O)(=O)c1cc2c(cc1C(F)(F)F)NCNS2(=O)=O
Potency [6]: inactive | Potency [7]: inactive

COC(=O)c1ccc(O)cc1
Potency [6]: inactive | Potency [7]: inactive

CN[C@@H]1[C@H](O)[C@H](NC)[C@H]2O[C@@]3(O)C(=O)C[C@@H](C)O[C@H]3O[C@@H]2[C@H]1O
Potency [6]: inactive | Potency [7]: inactive

FC(F)(F)C(Cl)Br (stereo unspecified)
Potency [6]: inactive | Potency [7]: inactive

CC(C)(C)C(=O)OCOC(=O)[C@@H]1N2C(=O)[C@@H](NC(=O)[C@H](N)c3ccccc3)[C@H]2SC1(C)C
Potency [6]: inactive | Potency [7]: inactive

Nc1ccc(S(=O)(=O)c2ccc(N)cc2)cc1
Potency [6]: inactive | Potency [7]: inactive

COCC(=O)Nc1c(I)c(C(=O)NCC(O)CO)c(I)c(C(=O)N(C)CC(O)CO)c1I (stereo unspecified)
Potency [6]: inactive | Potency [7]: inactive

CN/C(=C\[N+](=O)[O-])NCCSCc1csc(CN(C)C)n1
Potency [6]: inactive | Potency [7]: inactive

O=C(OOC(=O)c1ccccc1)c1ccccc1
Potency [6]: inactive | Potency [7]: inactive

CCCCCCCCCCC(CO)CCCCCCCC (stereo unspecified)
Potency [6]: inactive | Potency [7]: inactive

CC(=O)N(CC(O)CN(C(C)=O)c1c(I)c(C(=O)NCC(O)CO)c(I)c(C(=O)NCC(O)CO)c1I)c1c(I)c(C(=O)NCC(O)CO)c(I)c(C(=O)NCC(O)CO)c1I (stereo unspecified)
Potency [6]: inactive | Potency [7]: inactive

Cc1ccsc1C(=CCCN1CCC[C@@H](C(=O)O)C1)c1sccc1C
Potency [6]: inactive | Potency [7]: inactive

NS(=O)(=O)c1cc(C2(O)NC(=O)c3ccccc32)ccc1Cl (stereo unspecified)
Potency [6]: inactive | Potency [7]: inactive

CC1(C)[C@@H](OC(=O)CCC(=O)O)CC[C@]2(C)[C@H]3C(=O)C=C4[C@@H]5C[C@@](C)(C(=O)O)CC[C@]5(C)CC[C@@]4(C)[C@]3(C)CC[C@@H]12
Potency [6]: inactive | Potency [7]: inactive

CCOc1ccccc1O[C@H](c1ccccc1)[C@H]1CNCCO1
Potency [6]: inactive | Potency [7]: inactive

CCOc1cc(NC(C)=O)ccc1C(=O)OC
Potency [6]: inactive | Potency [7]: inactive

CCCCOC(=O)c1ccc(N)cc1
Potency [6]: inactive | Potency [7]: inactive

CCCC(O)C(CC)CO (stereo unspecified)
Potency [6]: inactive | Potency [7]: inactive

OCCN1C[C@H](O)[C@@H](O)[C@H](O)[C@H]1CO
Potency [6]: inactive | Potency [7]: inactive

O=C(O)CNC(=O)c1ccccc1I
Potency [6]: inactive | Potency [7]: inactive

C[C@]1(Cn2ccnn2)[C@H](C(=O)O)N2C(=O)C[C@H]2S1(=O)=O
Potency [6]: inactive | Potency [7]: inactive

C/C=C/C(=O)N(CC)c1ccccc1C
Potency [6]: inactive | Potency [7]: inactive

O=C(Cn1ccnc1[N+](=O)[O-])NCc1ccccc1
Potency [6]: inactive | Potency [7]: inactive

CCCCCCCCCCCCCCCCCCO
Potency [6]: inactive | Potency [7]: inactive

NCC1CCC(C(=O)Oc2ccc(CCC(=O)O)cc2)CC1 (stereo unspecified)
Potency [6]: inactive | Potency [7]: inactive

Cc1cc(C)c(NC(=O)CN(CC(=O)O)CC(=O)O)c(C)c1Br
Potency [6]: inactive | Potency [7]: inactive

Cc1cc(OI)c(C(C)C)cc1-c1cc(C(C)C)c(OI)cc1C
Potency [6]: inactive | Potency [7]: inactive

C[C@@H](c1ncncc1F)C(O)(Cn1cncn1)c1ccc(F)cc1F (stereo partly specified)
Potency [6]: inactive | Potency [7]: inactive

CC1CC(OC(=O)c2ccccc2O)CC(C)(C)C1 (stereo unspecified)
Potency [6]: inactive | Potency [7]: inactive

NC(=O)CC[C@@H](N)C(=O)O
Potency [6]: inactive | Potency [7]: inactive

CC(=O)N[C@@H](Cc1ccc(O)cc1)C(=O)O
Potency [6]: inactive | Potency [7]: inactive

C=CCNC(N)=S
Potency [6]: inactive | Potency [7]: inactive

CC(=O)OCC(=O)[C@@]1(O)CC[C@H]2[C@@H]3CCC4=CC(=O)C=C[C@]4(C)[C@@]3(F)[C@@H](O)C[C@@]21C
Potency [6]: inactive | Potency [7]: inactive

CC1CCN(CCCC(=O)c2ccc(F)cc2)CC1
Potency [6]: inactive | Potency [7]: inactive

Cc1c(I)c(=O)n(-c2ccccc2)n1C
Potency [6]: inactive | Potency [7]: inactive

CCCCC1(COC(=O)CCC(=O)O)C(=O)N(c2ccccc2)N(c2ccccc2)C1=O
Potency [6]: inactive | Potency [7]: inactive

CCCNC(C)(C)COC(=O)c1ccccc1
Potency [6]: inactive | Potency [7]: inactive

Cc1cccc(Nc2ccccc2C(=O)O)c1C
Potency [6]: inactive | Potency [7]: inactive

COc1ccc(-c2cc(=O)c3c(O)cc(O[C@@H]4O[C@H](CO[C@@H]5O[C@@H](C)[C@H](O)[C@@H](O)[C@H]5O)[C@@H](O)[C@H](O)[C@H]4O)cc3o2)cc1O
Potency [6]: inactive | Potency [7]: inactive

CN(C/C=C/C#CC(C)(C)C)Cc1cccc2ccccc12
Potency [6]: inactive | Potency [7]: inactive

CC(C(=O)O)c1ccc2c(c1)Cc1cccnc1O2 (stereo unspecified)
Potency [6]: inactive | Potency [7]: inactive

OC[C@@H](O)[C@@H](O)[C@H](O)[C@H](O)CO
Potency [6]: inactive | Potency [7]: inactive

C[N+]1(C)CCCC(OC(=O)C(O)(c2ccccc2)c2ccccc2)C1 (stereo unspecified)
Potency [6]: inactive | Potency [7]: inactive

CCN(CC)C(=O)c1cccc(C)c1
Potency [6]: inactive | Potency [7]: inactive

O=S1(=O)OC(c2ccc(O)cc2)(c2ccc(O)cc2)c2ccccc21
Potency [6]: inactive | Potency [7]: inactive

C[C@@H](N)C(=O)O
Potency [6]: inactive | Potency [7]: inactive

NC(=O)c1ccc([N+](=O)[O-])cc1Cl
Potency [6]: inactive | Potency [7]: inactive

O=C(O)COC(=O)Cc1ccccc1Nc1c(Cl)cccc1Cl
Potency [6]: inactive | Potency [7]: inactive
